# Several values for one entry are separate records, joined by “and”; a condition that tells them apart may be missing. Identical values can stand only once. Activity calls are given as the source filed them. The calls were made as follows: active = hit-call score of the fitted dose curve at least 0.9, where 1 is the maximum; inactive = score below 0.9.
# Read-out: ABC Transporter (ABCC2), ABCC2 (gene 1244)
# Assay: LTEA_HepaRG_ABCC2: Life Technologies and Expression Analysis (LTEA) Assay for ABC Transporter (ABCC2) using HepaRG (AID 2283464)
# Conditions: mRNA level, 48 h; actives raise or lower the signal
# Procedure: LTEA_HepaRG is a cell based, multiplexed-readout assay that uses HepaRG, a human liver cell line, with measurements taken at 48 hours after chemical dosing on a 96-well plate.LTEA_HepaRG_ABCC2 is one of 102 assay component(s) measured in the LTEA HepaRG cell culture assay. It is a marker of Steatosis/NR mediated transport.Data from the assay component LTEA_HepaRG_ABCC2 was analyzed into 1 endpoint. This assay endpoint, LTEA_HepaRG_ABCC2, was analyzed with bidirectional fitting relative to DMSO as the negative control and baseline of activity. Using a type of inducible reporter, measures of mRNA induction for gain or loss-of-signal activity can be used to understand regulation of transcription factor activity. To generalize the intended target to other relatable targets, this assay endpoint is annotated to the transporter intended target family, where the subfamily is ABC transporter.
# A total of 1060 chemcials from the ToxCast library were tested in eight-point concentration-response experiments. Cell culture and cytotoxicity assays were conducted at Thermo Fisher Scientific's Custom Services facility (Madison, WI). A single lot of human HepaRG cells (Thermo Fisher Scientific, Frederick, MD) was used for the cell culture experiments. 96-well format collagen type I coated plates of human HepaRG cells were prepared using established methods. Briefly, cryopreserved HepaRG cells were thawed, plated at a density of approximately 100,000 cells/well in HepaRG Thaw, Plate, and General Purpose media (HPRG770, Thermo Fisher Scientific), and incubated for 48 hours. 0.5% DMSO was selected as vehicle control to balance the requisite need of DMSO in HepaRG cultures to maintain differentiation (for example, baseline metabolism, proportions of hepatocytes vs. cholangiocytes), while enabling further hepatic receptor pathway activation (for example, PXR and CAR) in response to chemical exposure. 48 hours after plating, the culture medium was replaced with HepaRG Serum-Free Incudtion Media. Cells were exposed to each test chemical in duplicate and maintained in CO2 incubators for another 48 hours. Chemical plates were thawed to room temperature and 200x concentrations of treatment groups were prepared. 8-point conentration-reponse curves were made with the highest exposure at 100 uM, followed by half-log dilutions, all in 0.5% DMSO. Each test plate contained variouse controls, induction positive controls (1mM phenobarbital), cytotoxicity positive controls ([…] aflatoxin B1), vehicle controls (0.5% DMSO), and total lysis controls (0.5% DMSO). Cell morphology images were taken using an Essen IncuCyte FLR automated microscope, with six 96-well plates imaged in about 24 minutes. Images were captured and exported and JPEG files. Spent culture media was transfered to black-well plates for the LDH assay, and remaining media was sorted at -80 C for later use. Cells were treated with RLT buffer and frozen until shipped for gene expression analysis. Total RNA was isolated from the cell suspension in 75 uL of Buffer RLT (Qiagen, Germantown, MD 20874) by Quintiles/Expression Analysis (Durham, NC) using a custom isolation procedure. Total RNA from each plate well was transferred to a preamplification plate. Fluidigm's 96.96 Dynamic ArrayTM (Fluidigm, Amsterdam, the Netherlands) technology was used for gene expression analyses by quantitative reverse transcription polymerase chain reaction (qRT-PCR, performed by Quintiles/Expression Analysis, Durham, NC)89. Standard TaqManTM Assays (Applied Biosystems/ThermoFisher Scientific, Foster City, CA) were used to assess the expression of 93 genes selected based on their selectivity and sensitivity to important hepatic receptors known to be modulated by environmental chemicals; importance in human hepatocyte functionality; and hepatotoxicity. […]
Compound,outcome,AC50
CCCCCOC(=O)COc1cc(N2C(=O)C3=C(CCCC3)C2=O)c(F)cc1Cl,inactive,
CCOC(=O)COc1cc(-n2ncc(C(F)(F)F)c(C)c2=O)c(F)cc1Cl,inactive,
CC1(C)C(C=C(Cl)Cl)C1C(=O)OCc1cccc(Oc2ccccc2)c1 (stereo not given),inactive,
CC(=O)S[C@@H]1CC2=CC(=O)CC[C@]2(C)[C@H]2CC[C@@]3(C)[C@@H](CC[C@@]34CCC(=O)O4)[C@H]12,inactive,
O=C(c1ccc(O)cc1O)c1ccc(O)cc1O,inactive,
CCOC(=O)c1ccc(O)cc1,inactive,
CCOC(=O)C(C)Oc1ccc(Oc2nc3ccc(Cl)cc3o2)cc1 (stereo not given),inactive,
O=C(Nc1ccc([N+](=O)[O-])cc1Cl)c1cc(Cl)ccc1O,,3.13 µM (active)
OB(O)O,inactive,
CCCOC(=O)NCCCN(C)C,inactive,
CCCOC(=O)c1ccc(C(=O)OCCC)nc1,inactive,
CCC(C)OC(=O)N1CCCCC1CCO (stereo not given),inactive,
CSC(=O)c1cccc2nnsc12,inactive,
CC(=O)[C@H]1CC[C@H]2[C@@H]3CCC4=CC(=O)CC[C@]4(C)[C@H]3CC[C@]12C,,78.9 µM (active)
S=C([S-])NCCNC(=S)[S-].[Mn+2],,2.87 µM (active)
COC(=O)c1ccccc1C(=O)O,inactive,
Oc1ccc(C(c2ccc(O)cc2)C(Cl)(Cl)Cl)cc1,,83.1 µM (active)
C[C@]12CC[C@@H]3c4ccc(O)cc4C[C@@H](CCCCCCCCCS(=O)CCCC(F)(F)C(F)(F)F)[C@H]3[C@@H]1CC[C@@H]2O (stereo not given in full),,22.4 µM (active)
O=C(O)c1ccccc1,inactive,
CCCCOC(=O)C(C)Oc1ccc(Oc2ccc(C(F)(F)F)cn2)cc1 (stereo not given),inactive,

Compound,outcome,AC50
CCN(Cc1c(F)cccc1Cl)c1c([N+](=O)[O-])cc(C(F)(F)F)cc1[N+](=O)[O-],,50 µM (active)
COc1c(Cl)ccc(Cl)c1C(=O)O,inactive,
O=C(O)C1(C(=O)Nc2ccc(Cl)cc2Cl)CC1,,66.4 µM (active)
CCCCOCCOCCOCc1cc2c(cc1CCC)OCO2,,7.48 µM (active)
CCOC(=O)C(C)Oc1ccc(Oc2cnc3cc(Cl)ccc3n2)cc1 (stereo not given),inactive,
CCCCC(CC)COC(=O)c1ccccc1C(=O)O (stereo not given),inactive,
CCCCCCC(C)OC(=O)COc1nc(F)c(Cl)c(N)c1Cl (stereo not given),inactive,
COC(=O)c1ccc(I)cc1S(=O)(=O)NC(=O)Nc1nc(C)nc(OC)n1,inactive,
c1ccc(Nc2ccccc2)cc1,inactive,
C#CCOC(=O)[C@@H](C)Oc1ccc(Oc2ncc(Cl)cc2F)cc1,inactive,
C#C[C@]1(O)CC[C@H]2[C@@H]3CCC4=CC(=O)CC[C@@H]4[C@H]3CC[C@@]21CC,inactive,
CCSC(=O)N(CC(C)C)CC(C)C,inactive,
C[C@]12C[C@H](O)[C@H]3[C@@H](CCC4=CC(=O)CC[C@@]43C)[C@@H]1CC[C@@H]2C(=O)CO,,67.9 µM (active)
CCCCC(CC)CN1C(=O)C2C3C=CC(C3)C2C1=O (stereo not given),inactive,
S=C(S)NCCNC(=S)S.[Mn+2].[S-]C([S-])=NCCN=C([S-])[S-].[Zn+2],,1.09 µM (active) and 988 nM (active) and 1.44 µM (active)
CCNc1nc(N)nc(Cl)n1,inactive,
CC(C)(C)[C@@H](O)[C@@H](Cc1ccc(Cl)cc1)n1cncn1,,13.1 µM (active)
COC(=O)CSc1cc(N=c2sc(=O)n3n2CCCC3)c(F)cc1Cl,,50 µM (active)
CCCN(CCC)C(=O)SCC,inactive,
CC(C)CCCCCCc1ccc(O)cc1,inactive,
